# According to the supplement of paper PMC3334620:
# Over roughly 33,000 sequences, “E-score (-0.5 to 0.5)” has its median near -0.011; the highest 2% begin near 0.28. The sample as a whole holds a higher share of the highest values than the screen did.
# Molecular target: T1, Gcr1 (UniProt P07261)
# T1 sequence: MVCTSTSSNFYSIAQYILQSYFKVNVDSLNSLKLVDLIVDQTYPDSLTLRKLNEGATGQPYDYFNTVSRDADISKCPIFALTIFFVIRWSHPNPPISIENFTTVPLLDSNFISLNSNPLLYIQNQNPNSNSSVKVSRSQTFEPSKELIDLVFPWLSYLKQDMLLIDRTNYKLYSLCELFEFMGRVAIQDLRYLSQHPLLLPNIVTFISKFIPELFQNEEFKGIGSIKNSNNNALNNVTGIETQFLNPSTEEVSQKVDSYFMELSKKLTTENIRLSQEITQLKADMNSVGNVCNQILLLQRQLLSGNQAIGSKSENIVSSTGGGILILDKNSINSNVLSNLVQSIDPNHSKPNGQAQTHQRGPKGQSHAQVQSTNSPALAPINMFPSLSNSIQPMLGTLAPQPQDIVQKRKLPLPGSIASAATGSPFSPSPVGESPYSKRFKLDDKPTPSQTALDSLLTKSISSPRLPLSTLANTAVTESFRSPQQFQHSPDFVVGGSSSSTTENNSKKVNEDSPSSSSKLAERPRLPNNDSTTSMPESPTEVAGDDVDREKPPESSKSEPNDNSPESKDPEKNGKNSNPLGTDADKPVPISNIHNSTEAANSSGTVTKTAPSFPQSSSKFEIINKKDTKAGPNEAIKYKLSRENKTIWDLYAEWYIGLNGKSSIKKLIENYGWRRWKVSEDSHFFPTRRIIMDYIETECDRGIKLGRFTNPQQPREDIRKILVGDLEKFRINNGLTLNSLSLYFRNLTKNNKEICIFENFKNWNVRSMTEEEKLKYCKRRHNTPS
# Assay: PBM E-score (8-mer binding enrichment) (E-score (-0.5 to 0.5)); higher = stronger / more preferred TF binding
# Conditions: protein concentration: 100 nM; construct: GST-full length
# Method: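 Universal 'all 10-mer' protein binding microarrays (Agilent AMADID 015681) probed with GST-tagged S. cerevisiae TFs (full-length or DBD) made by in vitro transcription/translation (PURExpress), about 100-200 nM. Bound TF was detected with fluorescent anti-GST. Each ungapped 8-mer (which stands for itself and its reverse complement) is scored by the PBM enrichment score (E-score), a modified Wilcoxon-Mann-Whitney statistic from -0.5 to +0.5, computed with the Universal PBM Analysis Suite. Scale: above 0.35 generally sequence-specific binding.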
row,Sequence,PBM E-score
1,AGTTCGAA,-0.0147
2,ACTGGAAC,0.301
3,ATTCCAGC,0.299
4,ACGCTGCT,0.34
5,CGATTCCC,0.0331
6,AACGAGGG,0.0827
7,ACGTCTCC,0.101
8,CCAGCTGG,0.157
9,AGCGCCAA,0.124
10,GCACCCCA,0.241
11,GACGGCGC,-0.0687
12,GGAAACCC,0.106
13,CCTAAATC,0.306
14,AGGTTCGG,-0.0598
15,AGGAATCA,0.144
16,AGGCCAGC,-0.196
17,TACCTGAA,0.0937
18,AGGCGCGC,0.16
19,ACGGCGCT,-0.00448
20,AGAATCCT,0.252
21,ACGGGGTA,0.129
22,TCGTCTAA,0.112
23,CAAGAAAA,0.248
24,CGGAACCC,0.348
25,CGAACCAC,0.0103
26,CCAGCTTA,-0.0932

row,Sequence,PBM E-score
1,GAGCGTCA,0.0398
2,ACGTAGCC,0.14
3,CCTTCTAC,0.0671
4,CTAGCCAC,-0.154
5,ATGGATTC,0.272
6,ATGCGCCC,0.0661
7,GGTGAGGA,-0.0681
8,GCACCCAC,0.397
9,CAGCAGCC,0.359
10,GGTAGATA,0.00026
11,CGGGCTTA,0.00411
12,CGGCTGCC,0.376
13,AGCACCCC,0.131
14,AACCATAG,-0.00302
15,AACACCGT,-0.132
16,CGGTAGCA,-0.0732
17,GCAGATAC,0.0819
18,GCGCTTCC,0.348
19,GGACGTCC,0.291
20,ACAAGACC,-0.0386
21,ACGTGTTA,-0.0746
22,GCTTCTCC,0.27
23,TACTGGAA,0.446
24,ACGGACGC,0.14
25,AATTCCCC,0.0615
26,GGCACCCC,0.322

row,Sequence,PBM E-score
1,CCCCGTTC,-0.082
2,CCCCTGTA,0.284
3,CGGTGCCA,0.00263
4,ACAGACAT,-0.144
5,ATATTTAA,0.111
6,AAGCGTCC,0.323
7,CCAAAATC,0.136
8,CCTCTCGC,-0.0389
9,GGGGCACC,0.351
10,CCCACAAG,0.0598
11,TAGCCCCA,0.139
12,ATTTTTCA,0.1
13,GAAGCTGA,0.322
14,CTATTGGC,0.0102
15,CGCCTGTC,-0.105
16,AGAAGCCC,0.386
17,CAATAGGA,0.13
18,ACGGATTC,0.237
19,CCCTGCCA,0.0623
20,ACTTGACT,-0.0523
21,AGGCTACC,0.0739
22,GCGGAAGA,-0.195
23,CGGCAACC,0.29
24,CCGGTACG,-0.0393
25,CGATTTAC,-0.039
26,GCAGGCGA,-0.0907

row,Sequence,PBM E-score
1,AGTCCGGA,0.0284
2,GAGCGTCC,0.384
3,GCTTTGGA,0.0838
4,ACGCGCCC,0.352
5,GGCCTCCA,0.172
6,CTAGCTGC,0.161
7,CAGGTATA,-0.0414
8,CGCGCCCC,0.243
9,GCACCTGA,0.0656
10,AACGGGGA,-0.00775
11,CCAGAAAA,0.335
12,ACATCGAC,-0.154
13,CTCTGGAA,0.256
14,ACTCATAA,-0.0566
15,GAAGCGGA,0.328
16,CCTGGAAG,0.0765
17,GATGCTGC,0.276
18,GACAGACC,-0.157
19,AAATCTGG,0.292
20,CGACTGGC,-0.241
21,GAGAGGAA,0.128
22,AGGGTTCG,-0.0648
23,CCTTCCCA,0.122
24,GGATTCCC,0.418
25,GAGTGGAC,-0.0196
26,CGTGGAGC,-0.0506

row,Sequence,PBM E-score
1,TCGCACCA,0.0244
2,CCTTTCAG,-0.117
3,AGCCCGTG,-0.0206
4,CTCCACTC,0.022
5,GCTGACTA,-0.0111
6,AACCTAAG,-0.0759
7,ATTGGATC,0.193
8,CCGACATA,0.0516
9,AGACGGAG,-0.0738
10,CCGGATCC,0.279
11,AGGTTTTC,0.0618
12,TCCAAAGA,0.0425
13,ATTAAGGG,0.0551
14,GGAATCTA,0.357
15,CGGGGTGC,0.226
16,ACTACAAC,0.0309
17,CGCAGCTC,0.09
18,GCAGGCCC,-0.133
19,ACCGGAGG,-0.09
20,ACTGTATC,-0.275
21,CTGGCAGA,0.0263
22,GCGGCGCC,0.324
23,AGGAGTCG,-0.069
24,GGGCGCTA,0.32
25,TGGACCCA,0.104
26,GCAGATTA,0.0499

row,Sequence,PBM E-score
1,AGGCGCTA,0.0978
2,CACTGTAG,-0.115
3,AAAAGTAT,-0.0691
4,GGCAAACA,-0.14
5,ATTACAGG,0.355
6,ATGGAACC,0.294
7,CAGCATCC,0.447
8,ACCTCCAT,-0.24
9,ACAGCTTA,-0.0153
10,CCGTCTCG,-0.0715
11,CTCTGCAC,-0.0576
12,CTGATCTC,-0.125
13,CAGTCCCA,0.0489
14,GAGCATCC,0.398
15,GAGTGATA,-0.122
16,GCCGGCTA,-0.145
17,CGCAACAG,-0.0598
18,TGAACCAA,0.022
19,AGGCAATC,-0.245
20,TTGAAAAA,0.0707
21,CACGCCGC,0.151
22,ATGGCAGC,0.0656
23,CTGCTACA,0.0929
24,CGCGTCCC,0.0398
25,ATAATTAT,0.297
26,AGGGATCA,-0.054

row,Sequence,PBM E-score
1,AAAGGAAC,0.219
2,CGTGGAAA,0.0989
3,CAGCAGCA,0.00017
4,CGTTGCCA,0.0696
5,CTCCACAA,0.0774
6,ACAGGCAG,0.252
7,CGGTATCA,-0.0496
8,CCTTGATA,-0.0119
9,ACGGTCGA,-0.354
10,AAAGCTGC,-0.123
11,TCAAGGCA,-0.127
12,GCAACCAC,0.267
13,GAGCACCC,0.329
14,ACGTCCTA,0.0954
15,ATTCCAGA,0.286
16,TCTGCCCA,-0.249
17,CATACTGG,0.209
18,ACACAATA,0.0111
19,CCTAAAGG,0.0292
20,AGAAGCAG,0.174
21,CCATACTA,0.0399
